This is a sample that favours compounds with a hit; in the whole collection about 12% have one here.
CHX counter: affects cycloheximide protein synthesis inhibition readout, counter-screen. AID 2314. cell reporter, cycloheximide protein synthesis inhibition counterscreen. actives 12% (n = 300,000). max response, %; in the data active = max response mostly above about 13%, no sharp cut-off; inactive = mostly below about 14%; note: read at 38.3 µM for the half of the compounds with a filed dose; 0% is about no effect
Sm TGR block: S. mansoni TGR enzyme inhibition; purified TGR, DTNB reduction, TNB absorbance 405 nm; Potency, µM (doses to about 114 µM), for the others: top-dose activity change, negative = inhibition, hits mostly inhibitors; actives 3% (n = 360,000); active = well fitted inhibition curve with a large enough effect; inconclusive = small, poorly fitted or top-dose-only effect; inactive = no such curve, though single readings can be large or run the other way; note: potency is the fitted concentration of half-maximal effect; % is set by controls: 0 for no effect and ±100 for the full control effect; nearly all actives have a fitted effect of over 60% in size
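First, TGR (20 nM dispensed) and NADPH were mixed with compound. Second, a 15 min room-temperature incubation followed. Third, further NADPH and then DTNB were added to start the reaction. Finally, TNB absorbance was monitored kinetically.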
FMDV antiviral: antivirals against foot and mouth disease virus | FMDV antiviral cell-based qHTS | Potency, µM (top dose mostly 57.9 µM), for inactives: at the top dose activity change, negative = inhibition, most hits filed as inhibitors | actives 1.2% (n = 410,000); calls by dose curve; tested in HEK293T cells; note: read-out not given here; potency is the fitted concentration of half-maximal effect; % is set by controls: 0 for no effect and ±100 for the full control effect; nearly all actives have a fitted effect of over 45% in size
Shiga toxin inh: Shiga toxin inhibition; Vero cells, Shiga toxin protein synthesis inhibition reporter; inhibition, % at 38.7 µM; actives 9.2% (n = 290,000); AID 2315; in the data active = inhibition mostly above about 28%, no sharp cut-off; inactive = mostly below about 43%; note: 0% is about no effect
The depositor's hits bear a star; i = inactive; ? = inconclusive; · = no result given; [ ] = remark or other dose.

SMILES | CHX counter | Sm TGR block | FMDV antiviral | Shiga toxin inh
O=C(COC(=O)c1ccc(S(=O)(=O)NCc2ccco2)cc1)Nc1ccccc1OC(F)F | 67* | ? | 17% | 74*
O=C(NCc1ccco1)C(c1ccccc1)N(Cc1cccnc1)C(=O)Cn1nnc2ccccc21 (stereo not given) | -5 | 40µM* | -11% | -4
Cn1c(O)c(N=Nc2nc(-c3ccccc3)cs2)c2ccccc21 | -1 | 2% | 16% | 10
COc1cc(-c2nnc(SCC(=O)N3CCCc4ccccc43)o2)cc(OC)c1OC | · | 6% | -22% | ·
Cn1c(O)c(N=Nc2ccccc2)c2ccccc21 | 17 | 45µM* | 6% | 20
COc1ccccc1Nc1ncnc2c1c(C)c(C)n2CCO | 42* | 6% | 17% | 61*
O=[N+]([O-])c1ccccc1-c1ccc(/C=N/n2cnnc2)o1 | -3 | -7% | 2% | -22
COc1ccccc1-c1nn2c(=O)cc(CN3CCN(C(=O)/C=C/c4ccccc4)CC3)nc2s1 | · | -23% | -13% | ·
COc1cc(=O)n2c(c1C(=O)NC(C)c1ccco1)CCN(CC=C(C)C)CC2 (stereo not given) | · | · | 9% | ·
CCOc1ccccc1NC(=O)c1cc(S(=O)(=O)NCc2ccco2)ccc1F | 42* | 32µM* | 49% | 35*
O=C(NCCCN1CCN(c2cccc(Cl)c2)CC1)c1sc2ncccc2c1-n1cccc1 | · | 1% | ? | ·
COc1c2ccoc2nc2c(OC)cccc12 | 16 | 2% | · | 44*
O=C(Nc1nnc(-c2ccco2)o1)c1ccc([N+](=O)[O-])s1 | -2 | 28µM* | 21% | 31
COc1ccc(C)cc1-n1nnnc1SCn1nnc2ccccc2c1=O | -2 | -22%[11.4 µM] | -16% | -4
Cc1oc(C(=O)O)cc1CSCc1cc(C(=O)O)c(C)o1 | 12* | 45µM* | 3% | 16
O=[N+]([O-])c1nn(-c2ccc3c(c2)OCCO3)n(O)c1=NCCC1=CCCCC1 | 25* | 25µM* | 24% | 49
Nc1cc(=O)[nH]c(=S)n1-c1ccccc1 | -3 | -3% | 12% | -2
CCOc1ccc(OCC)c(NC(=O)c2cc(-c3cccs3)nc3ccccc23)c1 | · | -9% | -4% | ·
COc1ccc(/C=C2/C(=O)ON=C2c2ccccc2)cc1OC | -4 | ? | 22µM* | -4
CC1CCCN(c2nc3c(-c4ccc(Cl)cc4)nnn3c3ccccc23)C1 (stereo not given) | · | 3% | 3% | ·
COCCNC(=S)Nc1ccc2nsnc2c1 | 16* | ? | 49% | -19
Cc1ccc(C)c(S(=O)(=O)c2cn(C)c3cc(N4CCCCC4C)c(F)cc3c2=O)c1 (stereo not given) | · | -1% | -6% | ·
O=C(CC(Nc1ccccc1Cl)C(=O)OCC(=O)c1cccs1)c1ccccc1 (stereo not given) | 53* | ? | 16% | 69*
O=C(NC(=S)Nc1ccc2[nH]c(=O)[nH]c2c1)c1ccccc1F | 15 | ? | -14% | 25
C=CCCCCCCCCCBr | -6 | · | · | 6
SMILES | CHX counter | Sm TGR block | FMDV antiviral | Shiga toxin inh
CCc1ccc(-n2c(=O)c3sc4ccccc4c3n(CC(=O)NC3CCCC3)c2=O)cc1 | · | 0% | ? | ·
COc1cc(NC(=O)CCn2c(-c3ccccc3)cc(C(C)=O)c2C)cc(OC)c1 | · | 7% | -18% | ·
Cn1c(=O)c(C(=O)Nc2ccccn2)c(O)c2ccccc21 | 33* | -10% | -19% | 44*
O=C1CC(c2ccccc2)CC(O)=C1C=Nc1ccc(O)cc1 (stereo not given) | 18* | · | -8% | 62
COc1ccc(-c2cn3cccnc3n2)cc1NC(=O)c1c(F)cccc1F | · | 3% | 16% | ·
Cc1nc(NC(C)c2ccccc2)sc1C(=O)Nc1ccccc1 (stereo not given) | 5 | -1% | 0% | 11
O=C(NC(=S)NCc1ccccc1)c1ccc2c(c1)OCO2 | 19* | 40µM* | 50% | -52
O=C(Nc1ccc(F)cc1F)Nc1ccc(F)cc1F | 30* | · | 5% | 86*
Cc1cccc(-c2noc(-c3ccc(NCC4CCCO4)c([N+](=O)[O-])c3)n2)c1 (stereo not given) | · | -10% | -13% | ·
CCOc1ccc(N2CC(C(=O)NCc3ccco3)CC2=O)cc1 (stereo not given) | 0 | 1% | 12% | -15
O=C(NC(=S)Nc1ccccc1Cl)C1CC1 | 45* | 45µM* | 10% | 38
CC(C)c1nnc(NC(=O)CCS(=O)(=O)c2ccccc2)s1 | 9 | 18µM* | 22% | 44*
COc1ccc(NC(=O)n2nc(OC(=O)c3cccs3)cc2N)cc1 | 33* | ? | 54% | 51*
Cc1cccc(S(=O)(=O)c2cn(Cc3ccccc3)c3cc(N4CCCCC4)c(F)cc3c2=O)c1 | · | 6% | 8% | ·
N#Cc1cc2c(nc1SCc1ccccc1)CCC2 | 1 | 0% | 0% | -29
CCN1C(=NCCc2c[nH]c3ccccc23)N[C@@H](c2ccccc2)[C@H](C(=O)OC)[C@H]1C | -1 | 45µM* | -18% | -9
Cc1ccc2nc(-c3cccc(NC(=O)c4cccc5ccccc45)c3)oc2c1 | · | 11% | 33% | ·
Cc1ccc(Nc2nc(NCc3ccco3)c3ccccc3n2)cc1 | 30* | ? | -42% | 43
CCOC(=O)NC[C@H](Cc1ccc(OCCc2nc(-c3ccccc3)oc2C)cc1)N/C(C)=C\C(=O)c1ccc(C(F)(F)F)cc1 | · | · | -2% | ·
CCOC(=O)CC(=O)c1[nH]c(C)c(C(=O)OCC)c1C | 26* | -29% | 9% | 46
O=C(CCSCc1cccc(Cl)c1)N1CCN(c2ccc(Cl)cc2)CC1 | · | 18% | -21% | ·
Cc1cc(C)cc(NC(=O)CCN2C(=O)c3ccccc3Sc3ncccc32)c1 | · | 40µM* | -5% | ·
CCc1nnc(NC(=O)CCS(=O)(=O)c2ccc(C)cc2)s1 | · | ? | -18% | ·
O=C(NC(=S)Nc1ccc(F)c([N+](=O)[O-])c1)c1ccccc1F | 23* | -24% | 13% | 37*
CCOC(=O)C1(C(C)C)Oc2ccccc2C(c2ccc(OC)cc2)=C1C(=O)OC (stereo not given) | 5 | · | · | i
SMILES | CHX counter | Sm TGR block | FMDV antiviral | Shiga toxin inh
Cc1ccc(S(=O)(=O)NC(=O)NCCc2ccccc2)cc1 | 15* | 9% | 8% | 89
Cc1ccc(NC(=O)c2cncc(Br)c2)c([N+](=O)[O-])c1 | 11* | -1% | 27% | 77*
COc1ccc2nc(NC(=O)c3cc(=O)c4cc(C)cc(C)c4o3)sc2c1 | · | 3% | -4% | ·
O=C(c1ccncc1)N1CCCC(N2CCN(c3ccc(F)cc3)CC2)C1 (stereo not given) | 27* | 0% | -9% | 39*
Cn1c(N=NC(=O)c2ccccc2)c(O)c2ccccc21 | 43* | -1% | -54% | 33*
O=C(/C=C/c1cccc2ccccc12)N1CCOCC1 | 32* | 2% | 42% | 86*
COc1ccc(CN=Cc2c(O)[nH]c3ccccc23)cc1 | 27* | 4% | 38% | 25*

Source: PubChem BioAssay (National Center for Advancing Translational Sciences (NCATS))
